ROMK primary – modulators of human ROMK potassium channel. P48048. B-score at 10 µM. actives 2% (n = 130,000). Tet-inducible ROMK, thallium flux fluorescence; actives lie on both sides;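 active = signal ratio slope over the read window, or its plate-corrected B-score, at least 3 SD from the plate mean, either direction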;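 also: B-score of the F/F0 ratio slope over 7 to 12 s after thallium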
L major viab – inhibitors of Leishmania major promastigote growth | inhibition, % at 10 µM | Leishmania major promastigotes, resazurin fluorescence viability | actives 9% (n = 200,000); in the data active = inhibition above about 50%;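 also: promastigotes grown with compound for 44 hours at 28 °C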
p97 ATPase inh – inhibitors of human p97 ATPase. recombinant p97 ATPase, Kinase-Glo ATP luminescence, 3 h. inhibition, % at 8 µM. AID 1481. P55072. actives 0.42% (n = 220,000); in the data active = inhibition above about 15%;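 also: 0% = DMSO vehicle and 100% = wells lacking enzyme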
Target sequence (P55072 whole entry, looked up): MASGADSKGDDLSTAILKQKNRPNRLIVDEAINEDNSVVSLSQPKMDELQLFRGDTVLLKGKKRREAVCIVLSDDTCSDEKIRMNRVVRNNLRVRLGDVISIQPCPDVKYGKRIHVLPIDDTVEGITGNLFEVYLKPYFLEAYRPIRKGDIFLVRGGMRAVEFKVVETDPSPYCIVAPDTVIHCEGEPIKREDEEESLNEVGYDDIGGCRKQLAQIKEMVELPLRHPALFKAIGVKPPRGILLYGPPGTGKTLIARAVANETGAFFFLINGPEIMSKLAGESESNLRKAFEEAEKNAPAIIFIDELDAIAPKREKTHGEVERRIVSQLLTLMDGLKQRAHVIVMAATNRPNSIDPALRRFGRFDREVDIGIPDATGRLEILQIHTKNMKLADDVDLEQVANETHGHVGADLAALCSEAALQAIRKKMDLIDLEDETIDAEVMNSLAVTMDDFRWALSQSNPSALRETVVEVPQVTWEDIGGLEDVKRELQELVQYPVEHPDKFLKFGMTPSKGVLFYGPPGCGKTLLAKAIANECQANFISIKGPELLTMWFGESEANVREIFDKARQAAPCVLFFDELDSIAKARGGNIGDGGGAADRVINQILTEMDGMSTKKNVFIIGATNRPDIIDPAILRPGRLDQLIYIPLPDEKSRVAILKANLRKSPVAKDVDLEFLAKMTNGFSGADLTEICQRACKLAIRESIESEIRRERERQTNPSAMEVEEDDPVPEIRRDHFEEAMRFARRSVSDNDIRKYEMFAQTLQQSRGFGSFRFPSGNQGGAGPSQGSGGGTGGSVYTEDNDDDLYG
Insulin prom inh – TRM-6 insulin promoter activity inhibition; actives 0.9% (n = 130,000); TRM-6 cells (human fetal islet line), insulin promoter-eGFP reporter, imaging; reporter expression induced with tamoxifen; AID 1273; inhibition, % at 2 µM;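 active = inhibition above the mean plus 3 SD, with well images judged a real hit on visual review, cut at about 60% in these data, passing the limit was not always enough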
HCT116 bCat-KO – beta-catenin-lacking colon tumor cell growth suppression; actives 1.5% (n = 140,000); AID 818; viability, % at 10 µM; HCT116 beta-catenin knockout viability, CellTiter-Glo, 60 h; active compounds read low;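 active = viability at or under a set limit, the compound median less 4 SD, cut at about 6% in these data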;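 also: 0% = Hyamine 1622 control at 20 µM and 100% = untreated cell control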
PTEN del growth – growth suppressors of cells with PTEN tumor suppressor deletion. AID 827. viability, % at 10 µM. actives 1.2% (n = 140,000). HCT116 PTEN-null viability, CellTiter-Glo, 60 h; active compounds read low;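 active = viability at or below a set limit, 4 SD under the median of all tested compounds, cut at about 3.7% in these data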;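 also: PTEN knockout HCT116 line with beta catenin targeted HCT116 as companion control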
An asterisk follows results filed as active; i = inactive; / = no result given. Compounds with a hit are over-represented: about 10% of the library has one in this group of screens.

SMILES | ROMK primary | L major viab | p97 ATPase inh | Insulin prom inh | HCT116 bCat-KO | PTEN del growth
CCN(CC)c1ccc(NC(=O)c2ccccc2)cc1S(=O)(=O)Nc1ccccc1OC | / | 100* | 7 | 5 | 70 | 72
Cc1noc(C)c1C(=O)Nc1ccc(F)cc1F | -0.44 | -5 | 2 | / | 109 | 108
Cc1ccc(OCCOCCN2CCCCC2)c([N+](=O)[O-])c1 | -0.029 | 70* | 3 | / | / | /
CCn1nc(C)c(CNC(=O)CCc2nnc(-c3ccc(C(C)=O)s3)o2)c1C | / | -6 | 3 | / | / | /
CCc1ccc(/C=C2\SC(N3CCCC3)=NC2=O)cc1 | -1.1 | 14 | -6 | / | / | /
COc1ccc(C(=O)CCC(C)(C)[N+](=O)[O-])cc1 | -0.59 | -7 | 3 | 44 | / | /
CCOC(=O)/C=c1\s/c(=C\c2sccc2C)c(=O)n1CC(=O)NCc1ccc(C)cc1 | -0.69 | -7 | -1 | / | / | /
Cc1ccccc1NC(=S)NC12CN3CN(CN(C3)C1)C2 | 0.69 | 1 | -3 | 40 | / | /
CC(C)c1nnc(NC(=O)c2c(O)c3cccc4c3n(c2=O)CCC4)s1 | 0.043 | 72* | 6 | / | 42 | 34
COc1ccccc1C/C(N)=N/OC(=O)c1ccco1 | 0.84 | -5 | 5 | / | / | /
O=C(OC1CCN(c2ncc(C(F)(F)F)cc2Cl)CC1)c1ccccc1 | / | -4 | 0 | -7 | 58 | 73
O=C(NC(=S)NCCC1=CCCCC1)c1cncc(Br)c1 | / | -3 | -1 | -48 | 87 | 88
O=C(Cn1c2ccccc2c(=O)c2ccccc21)N/N=C/c1ccc(N2CCCC2)c([N+](=O)[O-])c1 | / | -4 | -6 | 10 | 2.7* | 7
COc1ccc(-c2cnnc(N/N=C/C(C)=C/c3ccccc3)n2)cc1 | / | 8 | -4 | -6 | 94 | 96
Cc1cc2nc3c(c(C(F)(F)F)n2n1)CCCC3 | 0.87 | -2 | 2 | 0 | / | /
O=C(N/N=C/c1cc(Br)ccc1O)C(=O)Nc1ccccc1OC(F)(F)C(F)F | / | 99* | -6 | 23 | 10 | 11
O=C(NC(=S)Nc1ccc(O)cc1)c1ccccc1Cl | -1.3e-05 | 5 | -4 | 7 | / | /
CC(=O)c1ccc(NC(=O)CC23CC4CC(C2)CC(n2nnc(C)n2)(C4)C3)cc1 | -0.17 | 10 | -4 | 64 | / | /
N#C/C(=N\Nc1ccc(Cl)cc1)C(=N)N1CCCCC1 | / | 73* | 1 | 24 | 68 | 69
O=C(N/N=C/c1cccs1)c1n[nH]c2c1CCC2 | / | 1 | 1 | / | 21 | 20
C/C(=N\NC(=O)c1ccc(Cl)c(Cl)c1)c1ccc(Br)s1 | / | 11 | 8 | / | 6.1* | 3.6*
CC(C)c1ccc(OCC(=O)NCc2ccco2)cc1 | / | -4 | 1 | 67 | 92 | 104
CCN1CCN(c2cc(C)c3cc(NC(=S)N(CC)CC)ccc3n2)CC1 | -0.88 | 7 | 0 | / | / | /
Cc1ccc(C)c(OCC(O)CN2CCCCC2C)c1 (stereo unspecified) | / | 91* | -6 | / | 89 | 85
COc1ccc(C(=O)N/N=C(\c2ccccc2)c2ccccn2)cc1 | 0.73 | 100* | -3 | -15 | 4.6* | 6
SMILES | ROMK primary | L major viab | p97 ATPase inh | Insulin prom inh | HCT116 bCat-KO | PTEN del growth
N=C1C(=O)OCC1c1ccccc1NC(=O)CN1CCOCC1 (stereo unspecified) | 0.85 | -7 | 3 | 20 | 96 | 107
CC(C)CC(=O)NC(NC(=S)Nc1cccc2cccnc12)C(Cl)(Cl)Cl (stereo unspecified) | / | 52* | 0 | 5 | 45 | 61
CCC(=O)Nc1cccc(C(=O)c2ccccc2)c1 | 0.078 | 7 | 5 | 54 | 96 | 96
CN(C)c1ccc(-c2nc3ccccn3c2/N=C/c2ccc(Br)cc2)cc1 | -0.25 | 99* | -6 | 16 | 47 | 54
C=CCC(Nc1ccccc1)C12C=CC(O1)C(C(=O)OC)=C2C(=O)OC (stereo unspecified) | 1.1 | 3 | -3 | -193 | 2.3* | 1.9*
Cc1ccc(O)c(C(=O)c2coc(=N)c(C(=O)NC(C)C)c2)c1 | -0.11 | 71* | -2 | 22 | 102 | 106
O=C(Nc1ccc2c(c1)OCO2)NC1CCN(Cc2ccccc2)CC1 | / | 78* | 2 | -19 | 70 | 81
